Assay results as given in PubChem BioAssay AID493034 (The Scripps Research Institute Molecular Screening Center, 2011).
The campaign covered roughly 2,400 compounds. About 2,200 (92%) were called active.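 Rule for the calls: active = mean inhibition over triplicate runs exceeds the cutoff derived for the earlier primary screen (cut at about 25% in these data); inactive = the rest.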 So high a share suggests a set chosen from earlier hits. Some of the results follow.

Target: Platelet-activating factor acetylhydrolase IB subunit alpha2 (Homo sapiens) (UniProt P68402)
Assay: inhibition of human PAFAH1B2 catalytic subunit – biochemical, fluorescence polarization, FP-rhodamine probe, triplicate, confirmation (AID 493034);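 note: 0% = enzyme with DMSO and 100% = wells lacking PAFAH1B2 protein; inhibitors lower polarization by leaving the probe unbound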
Conditions: recombinant PAFAH1B2, FP-rhodamine probe fluorescence polarization; at 3.39 µM; active compounds read high

Chain of Platelet-activating factor acetylhydrolase IB subunit alpha2 (Homo sapiens) (P68402 whole entry, looked up): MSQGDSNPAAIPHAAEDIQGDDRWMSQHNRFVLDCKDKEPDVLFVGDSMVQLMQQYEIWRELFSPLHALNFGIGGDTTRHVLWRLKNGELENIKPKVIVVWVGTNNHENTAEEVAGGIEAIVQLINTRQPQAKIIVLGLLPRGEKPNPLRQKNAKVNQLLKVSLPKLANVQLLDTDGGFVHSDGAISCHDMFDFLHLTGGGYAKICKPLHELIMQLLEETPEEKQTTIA

With CCN1C(=O)N/C(=C/c2cc(C)n(Cc3ccccc3)c2C)C1=O as the compound, how does the inhibition read?
The inhibition was 77.5% (active).

Which inhibition does the source give for O=C(/C=C/c1ccc(F)cc1)NC(=S)NNC(=O)[C@H]1C[C@@H]1c1ccccc1 here?
Its inhibition is 47.2% (active).

For O=C(NNC(=O)C12CC3CC(CC(Cl)(C3)C1)C2)c1csc(N2CCOCC2)n1, which inhibition is on record?
The inhibition was 23% (inactive).

For COc1cc(C(=O)O[C@H]2CC(C)=CC[C@@]3(C)CC[C@@](O)(C(C)C)[C@H]23)ccc1O, which inhibition is on record?
Its inhibition is 23.9% (inactive).

For O=C(CCN1C(=O)/C(=C/c2ccccc2Cl)SC1=S)NC1=NCCS1, which inhibition is on record?
The inhibition was 6.52% (inactive).

With Cc1cc(C)cc(NC(=O)Nc2ccc(-n3ccc(C(F)(F)F)n3)cc2)c1 as the compound, how does the inhibition read?
Its inhibition is 0.5% (inactive).

For CC1CCC2C(C1)c1sc(=O)[nH]c1SC2(C)C (configuration not stated), which inhibition is on record?
Its inhibition is 55.2% (active).

O=C(OCCc1ccccc1)c1cc(O)c(O)c(O)c1 was tested. Which inhibition did it give?
Its inhibition is 34.3% (active).

How did the inhibition turn out when O=C(O)c1cc(NC(=S)NC(=O)C(c2ccccc2)c2ccccc2)ccc1Cl was run?
The inhibition was 20.9% (inactive).

Which inhibition does the source give for CCCCn1c(N)c(N(CC(C)C)C(=O)CN2C(=O)NC3(CCC(C(C)(C)CC)CC3)C2=O)c(=O)[nH]c1=O (configuration not stated) here?
The inhibition was 16.4% (inactive).

For CC(C)c1ccc(-c2nc(N3CCOCC3)[nH]c(=O)c2C#N)cc1, which inhibition is on record?
Its inhibition is 23.2% (inactive).

Which inhibition does the source give for Nc1scc(-c2ccncc2)c1Cl here?
The inhibition was 91.5% (active).

Which inhibition does the source give for Cc1ccc(C)c(Cn2nnc3c(=O)[nH]c(C(=O)NCC4CCCO4)nc32)c1 (configuration not stated) here?
Its inhibition is 5.01% (inactive).

How did the inhibition turn out when C[C@@H]1CN([C@H](C)CO)C(=O)c2cccc(NC(=O)NC3CCCCC3)c2O[C@@H]1CN(C)C(=O)Nc1ccc(C(F)(F)F)cc1 was run?
Its inhibition is 55.7% (active).

For Cc1ccc(S(=O)(=O)N2[C@@H](c3ccc(Br)cc3)C(C(=O)O)=CC[C@H]2c2ccc3c(c2)OCO3)cc1, which inhibition is on record?
The inhibition was 59.1% (active).

Which inhibition does the source give for Nc1nc(-c2ccccc2)cs1 here?
Its inhibition is 35.5% (active).

With O=C(O)CC/C(=C\c1ccc(N2CCCC2)c([N+](=O)[O-])c1)c1nc2ccccc2s1 as the compound, how does the inhibition read?
The inhibition was 84.2% (active).

Cc1ccc(CN2[C@@H](CC3CCCCC3)COCCS2(=O)=O)cc1 was tested. Which inhibition did it give?
Its inhibition is 23.1% (inactive).

Cc1ccc(S(=O)(=O)n2cc(CO)c3ccccc32)cc1 was tested. Which inhibition did it give?
Its inhibition is 40% (active).

For O=C(Nc1sc(-c2ccccc2)cc1C(=O)O)c1ccccc1, which inhibition is on record?
Its inhibition is 28.8% (active).

CC(C)(C)c1ccc(S(=O)(=O)/N=C2\C=C(NS(=O)(=O)c3ccccc3)C(=O)c3ccccc32)cc1 was tested. Which inhibition did it give?
Its inhibition is 11.4% (inactive).

C=CCSc1n[nH]c2nc3c(c(=O)n12)C1(CCCC1)Cc1ccccc1-3 was tested. Which inhibition did it give?
Its inhibition is 46.3% (active).

O=[N+]([O-])c1cc(C2Nc3cccc4cccc(c34)N2)ccc1Cl was tested. Which inhibition did it give?
The inhibition was -0.07% (inactive).

CC(C(=O)O)N1C(=O)C2C3CC(C2C1=O)C1C(c2ccccc2)c2sc(=O)[nH]c2SC31 (configuration not stated) was tested. Which inhibition did it give?
Its inhibition is 43.1% (active).

COc1ccc([N+](=O)[O-])cc1N(CC(=O)NCCSc1ccc(C)cc1)S(C)(=O)=O was tested. Which inhibition did it give?
Its inhibition is 22.5% (inactive).

With O=C(/C=C/c1ccccc1)CC(O)(c1ccccc1)C(F)(F)F (configuration not stated) as the compound, how does the inhibition read?
Its inhibition is 38.1% (active).

O=C(COC(=O)C12CC3CC(CC(C3)C1)C2)NNC(=O)c1ccccc1 was tested. Which inhibition did it give?
The inhibition was 21.4% (inactive).

How did the inhibition turn out when O=C(C[C@@H]1C/C=C\C[C@@H](Cc2ccc(F)cc2)C(=O)OC[C@@H]2CCCN2C1=O)NCCO was run?
Its inhibition is 26.9% (active).

Which inhibition does the source give for Cc1nc2ccccn2c1-c1ccnn1S(=O)(=O)c1ccc(F)cc1 here?
The inhibition was 22.7% (inactive).

How did the inhibition turn out when O=C(O)c1sccc1SCc1ccc(Cl)cc1Cl was run?
Its inhibition is 22.4% (inactive).

Cc1ccc(S(=O)(=O)n2ccc3c(OCCOCCSCC(NC(=O)OC(C)(C)C)C(=O)O)cccc32)cc1 (configuration not stated) was tested. Which inhibition did it give?
Its inhibition is 85.8% (active).

With O=C(O)c1[nH]c2ccccc2c1C(c1c(F)cccc1Cl)c1c(C(=O)O)[nH]c2ccccc12 as the compound, how does the inhibition read?
Its inhibition is 33.3% (active).

How did the inhibition turn out when CN(Cc1ccccc1)C(=O)CN1CCN(S(=O)(=O)c2ccc(Cl)c(Cl)c2)CC1 was run?
The inhibition was 22.8% (inactive).

How did the inhibition turn out when COc1ccc(S(=O)(=O)Nc2ccc3c(c2)C(=O)N([C@H](C)CO)C[C@H](C)[C@@H](CN(C)S(=O)(=O)c2ccccc2)O3)cc1 was run?
The inhibition was 22.7% (inactive).

For O=C(O)CC1c2ccccc2CCN1S(=O)(=O)c1ccc(F)cc1 (configuration not stated), which inhibition is on record?
The inhibition was 19.8% (inactive).

O=C(CSc1ncn[nH]1)NCCc1ccc(Cl)cc1 was tested. Which inhibition did it give?
Its inhibition is 18.2% (inactive).

With Cc1nn(-c2ccccc2)c2c1CC(=O)Nc1ccccc1-2 as the compound, how does the inhibition read?
The inhibition was 23.1% (inactive).

How did the inhibition turn out when CCOc1cc(/C=C(/C#N)c2ccc(F)cc2)ccc1OCc1ccc(C(=O)O)o1 was run?
The inhibition was 4.35% (inactive).

CC(C)CNC(=O)c1cccc(NC(=O)CSc2ccc(Cl)cc2)c1 was tested. Which inhibition did it give?
Its inhibition is 22.5% (inactive).

How did the inhibition turn out when O=C(CNC(=O)c1cccc(Br)c1)N/N=C/c1cc(Br)cc(Br)c1O was run?
The inhibition was 33.1% (active).

Which inhibition does the source give for COc1cc(Cl)cc(C(c2c(C(=O)O)[nH]c3ccccc23)c2c(C(=O)O)[nH]c3ccccc23)c1O here?
The inhibition was 71% (active).

For O=c1[nH]c(CN2CCN(c3ccc([N+](=O)[O-])cc3)CC2)nc2ccsc12, which inhibition is on record?
The inhibition was 31.1% (active).

For CCOC(=O)C(CC(=O)O)=C(c1ccccc1)c1ccccc1, which inhibition is on record?
Its inhibition is 17.7% (inactive).

Which inhibition does the source give for COc1ccc(N2CCN(C(=O)CCNC(=O)c3ccc(C(C)(C)C)cc3)CC2)cc1 here?
The inhibition was 62.3% (active).

Which inhibition does the source give for COC(=O)c1c(NC(=O)C2C3CCC(O3)C2C(=O)O)sc2c1CCCCCC2 (configuration not stated) here?
The inhibition was 39.5% (active).

With Cc1ccc(S(=O)(=O)N2CCC(=O)N(C(COC(=O)Nc3ccccc3)Cc3ccccc3)CC2)cc1 (configuration not stated) as the compound, how does the inhibition read?
Its inhibition is 32.5% (active).

How did the inhibition turn out when O=C(NCC(c1ccco1)N1CCCCC1)c1ccc(COc2ccc(Cl)cc2)cc1 (configuration not stated) was run?
Its inhibition is 20% (inactive).

With CC(C)(C)CC(C)(C)c1ccc(O)c(CN2CCN(CCC#N)CC2)c1 as the compound, how does the inhibition read?
The inhibition was 32.4% (active).

How did the inhibition turn out when O=C(COC(=O)C12CC3CC(CC(Br)(C3)C1)C2)Nc1cccnc1Cl was run?
The inhibition was 36.7% (active).

How did the inhibition turn out when CS(=O)(=O)C1=NSC2=NC(=O)/C(=C\c3cccn3-c3ccc(Cl)cc3)C(=N)N21 was run?
The inhibition was 55.9% (active).

With CCOC(=O)c1sc(NC(=O)CN(CC(C)C)CC(C)C)c(C(=O)OCC)c1C as the compound, how does the inhibition read?
Its inhibition is 6.46% (inactive).

For CCNC(=S)NNC(=O)c1cc(-c2cccc(C)c2)nc2ccccc12, which inhibition is on record?
The inhibition was 14.3% (inactive).

Which inhibition does the source give for CC(C(=O)Nc1ccccc1-c1ccccc1)N1CCN(S(=O)(=O)c2ccccc2)CC1 (configuration not stated) here?
Its inhibition is 22% (inactive).

How did the inhibition turn out when CCN(c1ccccc1)S(=O)(=O)c1cc(C(=O)O)ccc1C was run?
Its inhibition is 45.1% (active).

Which inhibition does the source give for CN(CC(=O)Nc1ccc(C#N)cc1)Cc1ccc(Cl)cc1 here?
The inhibition was 19.9% (inactive).

For O=C(CCCN1C(=O)/C(=C\c2ccccc2)SC1=S)Nc1ccc(O)cc1C(=O)O, which inhibition is on record?
Its inhibition is 61.7% (active).

With CC(=O)NN1C(=O)/C(=C/c2ccc(C(C)C)cc2)SC1=S as the compound, how does the inhibition read?
Its inhibition is 28.4% (active).
